From article PMC7819943, “Rice protein-binding microarrays: a tool to detect cis-acting elements near promoter regions in rice”
The full ranking holds about 39,000 sequences; the median of “fluorescence intensity (a.u.)” is about 4,300, and the highest 2% start at about 39,000. The entries come from a sample that favours the highest values as a whole.

molecular target: T1, OsSMF1 (Oryza sativa, UniProt Q6ZLB0 1-436); assay: protein-binding microarray (RPBM); PBS, 2% BSA, 51.3 ng/ul salmon testes DNA, 50 uM zinc acetate, 200 nM TF, 25 C, 1 h; high values mean tight binding; conditions: protein: recombinant; tags: N-terminal polyhistidine and DsRed monomer fusion (pET32a); chain copies: 2; label: CyDye5-dUTP incorporated in the synthesized complementary strand; 3' TTTTT single-stranded linker to array surface; dsDNA, one strand shown
T1 sequence: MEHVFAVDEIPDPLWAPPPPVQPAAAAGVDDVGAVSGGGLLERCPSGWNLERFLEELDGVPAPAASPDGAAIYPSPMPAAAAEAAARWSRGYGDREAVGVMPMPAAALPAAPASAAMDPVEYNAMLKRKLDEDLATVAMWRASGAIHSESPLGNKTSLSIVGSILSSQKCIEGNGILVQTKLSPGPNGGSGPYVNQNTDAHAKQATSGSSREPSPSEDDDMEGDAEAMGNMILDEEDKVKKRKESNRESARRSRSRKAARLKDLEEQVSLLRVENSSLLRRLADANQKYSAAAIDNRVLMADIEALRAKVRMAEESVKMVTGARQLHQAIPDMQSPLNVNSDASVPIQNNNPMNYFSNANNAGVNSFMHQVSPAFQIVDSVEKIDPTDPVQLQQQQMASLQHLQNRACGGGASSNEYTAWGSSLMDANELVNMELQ
Outline: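 Binding signal is reported as fluorescence intensity per feature (arbitrary units) from an Axon 4000B scanner. Incubation used 200 nM of each Ni–NTA-purified, N-terminally polyhistidine- and DsRed-fused transcription factor from E. coli BL21-CodonPlus on a double-stranded custom Agilent array for 1 h at 25 °C, with 50 µM zinc acetate in the buffer, followed by washing.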

| Sequence | binding signal |
| --- | --- |
| TAGGTCTTCGTCCCACGTGGCATTGACGTGGCGCTTACGCCGGAGTCACCTAGTGCAG | 30000 fluorescence intensity (a.u.) |
| GTCAAAACCGCCACGTAGACGCCACGTCATCGAAACCGCCCGGAGTCACCTAGTGCAG | 40400 fluorescence intensity (a.u.) |
| TTGCACATGCTGATTATTACATATTGCTACGTCCTTTTGCCGGAGTCACCTAGTGCAG | 3230 fluorescence intensity (a.u.) |
| CCGCGTCCGTACTCTCTAGCCTGCGGGTAAGCAACGAACTCGGAGTCACCTAGTGCAG | 45200 fluorescence intensity (a.u.) |
| ACATAATTGTATTATGCAGAACCAAAGCAGGCCACGTGAGCGGAGTCACCTAGTGCAG | 5470 fluorescence intensity (a.u.) |
| GTTCGCGGGCCGCGAACGTCCACGTACTAGACGCCCCTCACGGAGTCACCTAGTGCAG | 4050 fluorescence intensity (a.u.) |
| CAAATGTTCTTTTGACGTATATGACCACATATTTGCAGTACGGAGTCACCTAGTGCAG | 3520 fluorescence intensity (a.u.) |
| CGGTGGCAGCCCGGCGGCGTGGAGCGCGCTGCTTAGCGCGCGGAGTCACCTAGTGCAG | 53600 fluorescence intensity (a.u.) |
| CGCGCTGTCTGCACCGCCGCCGCCGCCGCCGGCGGAACCCCGGAGTCACCTAGTGCAG | 25200 fluorescence intensity (a.u.) |
| AGAGAGAGGGGAGAGGGGTGGAAGGGGAATATGGTAGCTGCGGAGTCACCTAGTGCAG | 3330 fluorescence intensity (a.u.) |
| CACGATTGCTCGGTGAGCACTGAGCAGTGACCTCATTCGGCGGAGTCACCTAGTGCAG | 3820 fluorescence intensity (a.u.) |
| GCGAGGGGCGGGGAGAGCAGCGGCGGCGGCGGAGCGCGGCCGGAGTCACCTAGTGCAG | 39200 fluorescence intensity (a.u.) |
| TTGTAAGCTCAGCCTAGATAGAGTGAAGATATTTTATTGGCGGAGTCACCTAGTGCAG | 49700 fluorescence intensity (a.u.) |
| CACAAATGAAGAAACAAGGTGTTGCATCACCAGTCATGGGCGGAGTCACCTAGTGCAG | 6740 fluorescence intensity (a.u.) |
| ACAAACCGAGGAGGAGGAGGAGGGCCCACCAGCCACCACGCGGAGTCACCTAGTGCAG | 3310 fluorescence intensity (a.u.) |
| ACTCGTGGAGCCGGTGATGACGTGCCCAAGCTAGAGACAGCGGAGTCACCTAGTGCAG | 7230 fluorescence intensity (a.u.) |
| ACTCCTCGGATAGGCGATGGCGGCCGCGGTCACCGCGCCACGGAGTCACCTAGTGCAG | 3370 fluorescence intensity (a.u.) |
| TGCTACATAAGTGACACGTCAACACCACGTTGTATAAAGACGGAGTCACCTAGTGCAG | 53700 fluorescence intensity (a.u.) |
| GCTGTTGGTTGGTGCCACATCCCACGCTGCCATGCCATGCCGGAGTCACCTAGTGCAG | 4910 fluorescence intensity (a.u.) |
| CTAGCTACTTCTATCCTCCACCTCCTAAATGATCGATTTGCGGAGTCACCTAGTGCAG | 3740 fluorescence intensity (a.u.) |
| GGCGGCGATGGCGGCCGTGCTGACGGACGATTTCCTGCTCCGGAGTCACCTAGTGCAG | 3220 fluorescence intensity (a.u.) |

| Sequence | binding signal |
| --- | --- |
| ACCTGTATTTGTCATTATTTAGTGGACTCTGCTTAGTTCTCGGAGTCACCTAGTGCAG | 3390 fluorescence intensity (a.u.) |
| GGTATTGCTGTATTTATTTTGGTGTGGTTGAGAGTCTAGTCGGAGTCACCTAGTGCAG | 4096 fluorescence intensity (a.u.) |
| TCTGACTGCCTCCGTCACTCCGTGCCTCGTTGGGAGCAGCCGGAGTCACCTAGTGCAG | 5300 fluorescence intensity (a.u.) |
| ATTTGGGATGTCTTTATCTCATCCAATTAATCCACGGATACGGAGTCACCTAGTGCAG | 49200 fluorescence intensity (a.u.) |
| GACCTCGCGAACAGCCCACACGTACGTTACTGACGCCATACGGAGTCACCTAGTGCAG | 4360 fluorescence intensity (a.u.) |
| GAAATTTTCAGGGTGTTACATAGATCAACTGAATTCCTTACGGAGTCACCTAGTGCAG | 3550 fluorescence intensity (a.u.) |
| GACGTTAGTGATCAGCTGGGTTAATTAATTACGTGGCTAACGGAGTCACCTAGTGCAG | 7210 fluorescence intensity (a.u.) |
| TCCATGTATATTACATCATGGGGTTATGTAACATCACTGACGGAGTCACCTAGTGCAG | 8280 fluorescence intensity (a.u.) |
| GTTAAATTGCCACGTAAGCACCACGTCATACCACGTCAGACGGAGTCACCTAGTGCAG | 51500 fluorescence intensity (a.u.) |
| TGGTAGGGAAGCAGGTGGAAGGAGGACAGGAAGGCCCAATCGGAGTCACCTAGTGCAG | 34000 fluorescence intensity (a.u.) |
| GGAAAGGCGCCACGTAATAAATAGAAACAGACTCAGCACTCGGAGTCACCTAGTGCAG | 6760 fluorescence intensity (a.u.) |
| GTTCCACATTTCAGCATTAATGAATTGGCATACGTGATGACGGAGTCACCTAGTGCAG | 3360 fluorescence intensity (a.u.) |
| CGCATACCGGCCAGAAACACGACGGCGACGAGGTGCACTACGGAGTCACCTAGTGCAG | 41500 fluorescence intensity (a.u.) |
| CATAAATGAGATCCAGTGACGGCATGAGCATGTCCCAATTCGGAGTCACCTAGTGCAG | 24900 fluorescence intensity (a.u.) |
| TTCTACTATGTCATTCTAGTACTATATAAAACTACTATGCCGGAGTCACCTAGTGCAG | 3690 fluorescence intensity (a.u.) |
| TTTAATTATATTATCACTGACATGTGGGTCCCACTATATGCGGAGTCACCTAGTGCAG | 4330 fluorescence intensity (a.u.) |
| TACTCTGCCAATCTAAATTAATGATGTATGATATGGTCTCCGGAGTCACCTAGTGCAG | 4340 fluorescence intensity (a.u.) |
| GGTGTGGCGTGAGCGTGACACGGTGTCAACTGTCAAGTGTCGGAGTCACCTAGTGCAG | 3400 fluorescence intensity (a.u.) |
| TTCTGTAACTTTTCCAACTCACCTTCCTCGCTTCCCACGCCGGAGTCACCTAGTGCAG | 4820 fluorescence intensity (a.u.) |
| CTCGTGGGGACGACGCTGGTGTCCGTGTACTGCAAGTGCGCGGAGTCACCTAGTGCAG | 4060 fluorescence intensity (a.u.) |
| CATTATACTGTTCATAAACATGAATATCACAACCTGTTCTCGGAGTCACCTAGTGCAG | 21100 fluorescence intensity (a.u.) |
